Test results taken from PubChem BioAssay (NCATS).
Results filed as inconclusive are left out. Unless noted, calls follow the shape of the dose curve; as a rule, active = well fitted curve in either direction with a large enough effect (not every such curve was filed as active); inconclusive = small, poorly fitted or top-dose-only effect, or another doubt; inactive = flat fitted curve, though single readings scatter.

Assays:
[1] = AP1 Signaling Pathway (AID 357); details: ME-180 AP-1-bla reporter, EGF-induced, beta-lactamase ratio, 5 h; at 17.2 µM (top of the series) unless noted;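 also: ME-180 reporter cells stimulated with EGF at its EC50 level; % is scaled to controls: 0 for no effect and ±100 for the full control effect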
Method in brief: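 Cells are seeded overnight, exposed to compound titrations and an EC50 level of EGF for 5 hours at 37 °C, then loaded with CCF4 dye for 2.5 hours. Beta-lactamase activity under the AP-1 element is read as a blue/green ratio.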

[2] = NFAT Signaling Pathway (AID 444); details: Jurkat NFAT-bla M1, carbachol, beta-lactamase ratio, 5 h; at 17.2 µM (top of the series) unless noted;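 also: carbachol stimulus at about its EC50 of 1 µM final; % is scaled to controls: 0 for no effect and ±100 for the full control effect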
Method in brief: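 Jurkat cells carrying an NFAT-driven β-lactamase reporter and co-transfected muscarinic M1 receptor were treated with compound plus carbachol (1 uM final, an EC50 level) for 5 h at 37 °C. CCF4 loading followed for 1 h at RT; 460/530 nm ratio gave %activity.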

[3] = Stat Signaling Pathway (AID 446); details: ME-180 SIE beta-lactamase reporter, IL-6 stimulated, 5 h; at 17.2 µM (top of the series) unless noted;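 also: ME-180 cervical cancer cells given 40 pM IL-6 alongside compound; SIE-controlled beta-lactamase reporter measured as 460/530 nm FRET emission ratio; % is scaled to controls: 0 for no effect and ±100 for the full control effect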
Method in brief: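 Reporter line: ME-180 cervical carcinoma, SIE-beta-lactamase. Treatment: compound with 40 pM IL-6, 5 hrs, 37 C, in low-serum OPTI-MEM with 10 mM HEPES pH 7.3. Detection: 460/530 nm fluorescence.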

[4] = target: Glucocorticoid receptor (Homo sapiens) (UniProt P04150); test: GR-GFP Redistribution (AID 450;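 active = compounds whose dose series gives a full or clear partial fitted curve of increased nuclear translocation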; also: potency is read from the fitted curve at half-maximal effect)
Glucocorticoid receptor (Homo sapiens), sequence (P04150 whole entry, looked up): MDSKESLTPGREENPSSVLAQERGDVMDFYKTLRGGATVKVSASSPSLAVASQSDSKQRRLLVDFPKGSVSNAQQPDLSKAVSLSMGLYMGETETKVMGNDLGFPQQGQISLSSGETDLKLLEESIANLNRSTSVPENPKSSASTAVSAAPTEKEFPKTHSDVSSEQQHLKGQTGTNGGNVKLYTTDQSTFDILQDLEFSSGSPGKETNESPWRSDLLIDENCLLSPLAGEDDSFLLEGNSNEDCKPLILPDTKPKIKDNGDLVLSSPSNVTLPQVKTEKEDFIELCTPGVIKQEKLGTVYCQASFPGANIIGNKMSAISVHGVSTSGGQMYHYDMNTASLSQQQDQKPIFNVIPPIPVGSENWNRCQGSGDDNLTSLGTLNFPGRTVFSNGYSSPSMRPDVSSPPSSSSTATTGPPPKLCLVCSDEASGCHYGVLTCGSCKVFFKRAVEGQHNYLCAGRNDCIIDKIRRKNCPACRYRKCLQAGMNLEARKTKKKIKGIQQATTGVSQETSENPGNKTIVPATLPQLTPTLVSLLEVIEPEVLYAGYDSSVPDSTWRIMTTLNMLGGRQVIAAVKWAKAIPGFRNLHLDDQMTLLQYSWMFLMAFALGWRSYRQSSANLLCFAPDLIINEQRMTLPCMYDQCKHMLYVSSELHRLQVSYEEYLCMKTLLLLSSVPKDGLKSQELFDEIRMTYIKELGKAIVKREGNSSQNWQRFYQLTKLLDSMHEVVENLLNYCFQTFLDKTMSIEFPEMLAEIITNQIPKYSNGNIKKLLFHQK

COc1cccc(Cn2c(NCC(C)C)nc3c2c(=O)n(C)c(=O)n3C)c1
inactive: activity change, negative = inhibition [1] 15.5% | activity change, negative = inhibition [2] -1.36% | activity, negative = inhibition [3] -6% | Potency [4] > 20.6 µM

Cn1c(=O)c2c(nc(OCc3cccnc3)n2Cc2ccccc2)n(C)c1=O
inactive: activity change, negative = inhibition [1] -9.82% | activity change, negative = inhibition [2] -6.31% | activity, negative = inhibition [3] -1.88% | Potency [4] > 20.6 µM

Cc1ccccc1N1C(=O)C2ON(c3ccccc3)C(c3cccnc3)C2C1=O (stereo not given)
inactive: activity change, negative = inhibition [1] -2.7% | activity change, negative = inhibition [2] -0.971% | activity, negative = inhibition [3] -4.14% | Potency [4] > 20.6 µM

CCOC(=O)c1[nH]c2ccc(OC)cc2c1C
inactive: activity change, negative = inhibition [1] -0.35% | activity change, negative = inhibition [2] -6.84% | activity, negative = inhibition [3] 6% | Potency [4] > 20.6 µM

CCCCC(CCC(=O)Nc1ccc(C(=O)OC)cc1)C(=O)O (stereo not given)
inactive: activity change, negative = inhibition [1] 9.55% | activity change, negative = inhibition [2] 7.48% | activity, negative = inhibition [3] 8.56% | Potency [4] > 20.6 µM

CCCC(CCC(=O)Nc1ccc(C(=O)OC)cc1)C(=O)O (stereo not given)
inactive: activity change, negative = inhibition [1] -9.55% | activity change, negative = inhibition [2] -16.6% | activity, negative = inhibition [3] 11.7% | Potency [4] > 20.6 µM

COc1ccc(-c2cc3nc4n(c(=O)c3s2)CCOC4)cc1
inactive: activity change, negative = inhibition [1] 18.4% | activity change, negative = inhibition [2] -10.1% | activity, negative = inhibition [3] 0.631% | Potency [4] > 20.6 µM

CC1(C)Cc2c(C#N)c(NCCN3CCOCC3)nc(-c3ccco3)c2CO1
inactive: activity change, negative = inhibition [1] -12.2% | activity change, negative = inhibition [2] 5.08% | activity, negative = inhibition [3] -0.141% | Potency [4] > 20.6 µM

CCOC(=O)c1cc2cc(OC)ccc2[nH]1
inactive: activity change, negative = inhibition [1] -4.55% | activity change, negative = inhibition [2] -5% | activity, negative = inhibition [3] -4.94% | Potency [4] > 20.6 µM

Cc1cc(C)nc(NC(=O)c2ccc(OC(C)C)cc2)n1
inactive: activity change, negative = inhibition [1] -5.46% | activity change, negative = inhibition [2] -4.53% | activity, negative = inhibition [3] -7.33% | Potency [4] > 20.6 µM

CCCCCC(=O)N1CC2(CC)CN(C(=O)CCCCC)CC(CC)(C1)C2=O
inactive: activity change, negative = inhibition [1] -3.04% | activity change, negative = inhibition [2] -17.5% | activity, negative = inhibition [3] 4.63% | Potency [4] > 20.6 µM

C=C(C)Cn1c(-c2ccc(OC)cc2)nc2ccccc21
inactive: activity change, negative = inhibition [1] -23.2% | activity change, negative = inhibition [2] 3.93% | activity, negative = inhibition [3] 5.37% | Potency [4] > 20.6 µM

COc1ccccc1OCC(=O)Nc1ccc(S(=O)(=O)Nc2cc(C)nc(C)n2)cc1
inactive: activity change, negative = inhibition [1] -4.5% | activity change, negative = inhibition [2] -9.32% | activity, negative = inhibition [3] -5.19% | Potency [4] > 20.6 µM

COC(=O)c1ccc(C2/C(=C(\O)c3ccc4c(c3)OCCO4)C(=O)C(=O)N2CCCN(C)C)cc1 (stereo not given)
inactive: activity change, negative = inhibition [1] 10.1% | activity change, negative = inhibition [2] 5.87% | activity, negative = inhibition [3] -5.8% | Potency [4] > 20.6 µM

O=C1c2ccccc2C(=O)N1CC1c2ccccc2CCN1C(=O)N1CCOCC1 (stereo not given)
inactive: activity change, negative = inhibition [1] -3.7% | activity change, negative = inhibition [2] -0.0702% | activity, negative = inhibition [3] 1.92% | Potency [4] > 20.6 µM

COc1cccc(N2C(=O)C(O)=C(C(C)=O)C2c2ccc(OC)c(OC)c2)c1 (stereo not given)
inactive: activity change, negative = inhibition [1] -12.6% | activity change, negative = inhibition [2] 9.05% | activity, negative = inhibition [3] 0.326% | Potency [4] > 20.6 µM

CCCCNc1nc2c(c(=O)n(C)c(=O)n2C)n1Cc1cccc(OC)c1
inactive: activity change, negative = inhibition [1] -11.7% | activity change, negative = inhibition [2] 2.13% | activity, negative = inhibition [3] -17% | Potency [4] > 20.6 µM

Cc1cc2c(c(=O)n1CC1CCCO1)C(c1ccc3c(c1)OCO3)C(C#N)=C(N)O2 (stereo not given)
inactive: activity change, negative = inhibition [1] -18.5% | activity change, negative = inhibition [2] -16.1% | activity, negative = inhibition [3] -17.8% | Potency [4] > 20.6 µM

COc1cc(/C=N/n2c(C)nnc2C)cc(OC)c1OC
inactive: activity change, negative = inhibition [1] -12.3% | activity change, negative = inhibition [2] 10.5% | activity, negative = inhibition [3] -4.5% | Potency [4] > 20.6 µM

COc1cccc(N2CCN(C3CC(=O)N(c4cccc(Cl)c4)C3=O)CC2)c1 (stereo not given)
inactive: activity change, negative = inhibition [1] -3.08% | activity change, negative = inhibition [2] 12.6% | activity, negative = inhibition [3] -13.6% | Potency [4] > 20.6 µM

c1coc(-c2nc3nc4ccccc4nc3n2-c2ccc3c(c2)OCCO3)c1
inactive: activity change, negative = inhibition [1] -28.6% | activity change, negative = inhibition [2] 21.1% | activity, negative = inhibition [3] -8.28% | Potency [4] > 20.6 µM

COc1ccccc1C1/C(=C(/O)c2ccc(C)cc2)C(=O)C(=O)N1Cc1ccco1 (stereo not given)
inactive: activity change, negative = inhibition [1] 12.8% | activity change, negative = inhibition [2] 15.4% | activity, negative = inhibition [3] -15.4% | Potency [4] > 20.6 µM

COc1cccc(C(=O)N2CCN(S(=O)(=O)Cc3ccccc3)CC2)c1OC
inactive: activity change, negative = inhibition [1] 8.1% | activity change, negative = inhibition [2] 18.1% | activity, negative = inhibition [3] -3.28% | Potency [4] > 20.6 µM

CCn1nc(NC(=O)c2ccco2)c2cc3ccccc3nc21
inactive: activity change, negative = inhibition [1] -5.14% | activity change, negative = inhibition [2] 5.58% | activity, negative = inhibition [3] -7.47% | Potency [4] > 20.6 µM

CCCOC(=O)C1[C@H]2C(=O)N(Cc3ccco3)C[C@]23C=C[C@H]1O3 (stereo not given in full)
inactive: activity change, negative = inhibition [1] 0.485% | activity change, negative = inhibition [2] 2.35% | activity, negative = inhibition [3] 4.93% | Potency [4] > 20.6 µM
